In the library only some 4% were active in any assay of this set; here they are far more common.
Mdm2 MdmX PPI = inhibitors of human Mdm2-MdmX association, primary screen, cell-based, luminescence, split luciferase, SaOS-2, uHTS. Protein Mdm4 (Homo sapiens) + E3 ubiquitin-protein ligase Mdm2 (Homo sapiens), …. 330,000 compounds, 3% hits. SaOS-2 split-luciferase Mdm2/MdmX complementation. inhibition, % at 8 µM;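 active means inhibition of at least 50% at 8 µM in the primary screen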
Beta apoptosis = inhibitors of cytokine-induced beta cell apoptosis, primary screen, luminescence; INS-1E cytokine-induced death, ATP luminescence, 48 h; percent of positive-control rescue, neutral wells zero; protection from apoptosis, % (test concentration not listed); 300,000 compounds, 0.8% hits;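 active means Every replicate reaches about 75%, or at least half do and their mean reaches it too, limit read from the data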;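 further: higher means more ATP so stronger rescue from cytokine killing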
Jurkat NFkB inh = inhibitors of induced NF-kB luciferase reporter, primary screen, TCR NF-kB activation inhibitor project, cell-based, luminescence, uHTS; 330,000 compounds, 0.53% hits; Jurkat, PMA/ionomycin-induced NF-kB luciferase reporter; inhibition, % at 4 µM; in the data active means inhibition above about 50%
697 NFkB inh = inhibitors of PMA/ionomycin-induced NF-kB reporter, 697 cells, primary screen, B-cell NF-kB inhibitor project, cell-based, luminescence, uHTS; 697 B-cell NF-kB luciferase reporter, 16 h; 330,000 compounds, 0.33% hits; inhibition, % at 4 µM; in the data active means inhibition above about 35%
Gli-Sufu block = Gli-Sufu pathway antagonists, primary screen, luciferase luminescence, Sufu-KO-LIGHT cells, uHTS | Sufu-KO-LIGHT fibroblasts, Gli luciferase reporter luminescence | inhibition, % at 5 µM | 340,000 compounds, 0.74% hits | AID 588413, 2011;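 active means inhibition above about 55%, limit read from the data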
Mdm2 MdmX conf = Mdm2-MdmX complex disruptors, retested hits, confirmation, luminescence, single concentration; shares compounds with Mdm2 MdmX PPI; Mdm2-MdmX binding, luminescent assay; inhibition, % at 8 µM; 10,000 compounds, 55% hits; AID 489028, 2010; in the data active means inhibition above about 40%
Full FLuc ctr = full-length luciferase signal inhibition, confirmation, counter-screen for Mdm2/MdmX interaction inhibitor project, cell-based, single concentration, SaOS-2; inhibition, % at 8 µM; 6,200 compounds, 77% hits; SaOS-2 full-length luciferase counterscreen, luminescence; shares compounds with Mdm2 MdmX PPI;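 active means mean inhibition at 8 µM reaching about 37%, which flags the compound as non-specific, limit read from the data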;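 further: p53-null SaOS-2 cells with luciferase driven by a doxycycline-inducible promoter; compound on cells about two nights before reading with doxycycline added after day one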
Hits are given with their value; . = inactive; / = not tested or not shown.

SMILES	Mdm2 MdmX PPI	Beta apoptosis	Jurkat NFkB inh	697 NFkB inh	Gli-Sufu block	Mdm2 MdmX conf	Full FLuc ctr
CC(=O)Nc1ccc(NC(=O)C(C)OC(=O)CCCOc2ccc(Cl)cc2C)cc1 (centres undefined)	.	.	.	.	.	/	/
CCC(=O)c1ccc(OCC(=O)Nc2nc(-c3cccnc3)cs2)cc1	.	.	.	.	.	/	/
Cc1ccc(C)c(N2CCN(C(=O)c3ccc4nc(-c5ccco5)c(-c5ccco5)nc4c3)CC2)c1	.	.	.	.	.	/	/
CCn1c(SCC(=O)Nc2cc3oc4ccccc4c3cc2OC)nnc1-c1cccs1	51	.	.	.	.	.	/
CC(C)c1ccc(/C=N/Nc2cc(N3CCOCC3)nc(N3CCOCC3)n2)cc1	.	.	.	.	.	/	/
CCOc1ccc(C(=O)OCC(=O)NC2CCCC2)cc1OCC	.	.	.	.	.	/	/
NS(=O)(=O)c1ccc(NC(=O)/C=C/c2cn(-c3ccccc3)nc2-c2cccc(Cl)c2)cc1	50.2	.	.	.	/	.	/
CC(C)(C)S(=O)(=O)c1cnc2c(-c3ccc(Cl)cc3)cnn2c1N	.	.	.	.	.	/	/
Fc1ccc(Nc2nnc(C(F)(F)F)s2)cc1Cl	73.4	.	.	.	.	68.0	57.2
c1ccc(Cn2c(CNc3nc4ccccc4n3CCN3CCCCC3)nc3ccccc32)cc1	57	.	.	.	.	.	/
CCOC(=O)c1c(C)[nH]c(C(=O)CSc2nnnn2-c2ccc(C)cc2)c1C	66	.	.	.	.	.	/
O=C(NC1CCCCC1)c1cc(-c2cccs2)on1	.	.	.	.	.	/	/
C=CCC[C@@H](Cc1ccc(F)cc1)C(=O)OC[C@@H](Cc1c[nH]c2ccccc12)NC(=O)[C@@H](CC=C)CC(=O)N(CCO)Cc1ccccc1	93.3	.	.	.	.	.	/
O=C1/C(=C/c2cccs2)SC(=S)N1CCCC(=O)N(CCO)c1ccccc1	53	.	.	.	.	.	/
CC(C)c1ccccc1OCC(=O)N(C)CC(=O)Nc1ccc(F)cc1	.	.	.	.	.	/	/
COc1ccc(S(=O)(=O)N2CC(C)N(C(=O)N(C)C)C2C)cc1 (centres undefined)	.	.	.	.	.	/	/
O=C1CC(c2ccccc2F)c2cc3c(cc2N1)CCC3 (centres undefined)	58	/	.	.	.	58	57
COc1ccc(-c2noc(CNC(=O)c3ccoc3C)n2)cc1OC	.	.	.	.	.	/	/
C[C@H]1CN([C@@H](C)CO)C(=O)Cc2cc(NC(=O)CCC(F)(F)F)ccc2O[C@H]1CN(C)S(=O)(=O)c1ccc(Cl)cc1	55	/	.	.	.	50	65
CC(=O)N=c1c(C#N)cc2c(=O)n3ccccc3nc2n1CCCOC(C)C	.	.	.	.	.	/	/
Cc1ccc(CN2CCN(C(=O)c3ccncc3)CC2)cc1	.	.	.	.	.	/	/
N=c1c(-c2nc3ccccc3[nH]2)cc(C(=O)c2cccs2)nn1-c1ccccc1	56	.	.	.	.	.	59
O=c1c2cc(Br)ccc2nc(-c2cccc(C(F)(F)F)c2)n1O	55.5	.	.	.	.	42.1	.
COc1ccc(-c2oc3cc(OC)c(O)c(OC)c3c(=O)c2OC)cc1O	64	.	.	.	.	42	.
CCOc1ccc(NS(=O)(=O)c2cc(NC(=O)c3cccc(C)c3)ccc2Cl)cc1	51.1	.	.	.	.	45.8	78.9
O=C(Cc1ccc([N+](=O)[O-])cc1)Nc1cccc(C(F)(F)F)c1	.	.	.	.	.	/	/
CCOC(=O)Cc1c(C)nc2c(-c3ccccc3)cnn2c1C	.	.	.	.	.	/	/
CC1(C)CC(=O)C=C(NC2=CC3OC(c4ccccc4)OCC3OC2=O)C1 (centres undefined)	70.4	.	.	.	.	.	53.5
COc1ccccc1NC(=O)c1sc2ncn(Cc3ccc(C)cc3)c(=O)c2c1C	55	.	.	.	.	.	/
COc1ccc(CCNC(=O)c2cc3c(=O)n4cccc(C)c4nc3n(CCCN3CCOCC3)c2=N)cc1	65	.	.	.	.	.	/
